Source: PubChem BioAssay (several laboratories)
Sampled rows, rich in hits. Any-hit rate of the full collection: about 4%.
Mtb betalactam = beta-lactam sensitization of Mtb H37Rv; M. tuberculosis H37Rv growth with meropenem, percent inhibition; inhibition, % at 25 µM; 0.27% of 330,000 active; call rule not given here;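 note: growth measured after seven days incubation then overnight dye step; 0% = bacteria only wells and 100% = bacteria with antibiotic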
Mtb UGM inh = Mtb UDP-galactopyranose mutase inhibition; purified UGM, fluorescence polarization probe displacement; inhibition, % at 10 µM; AID 504406; 0.06% of 320,000 active; P9WIQ1; in the data active = inhibition above about 10%, passing the limit was not always enough
Rv3671c inh = Rv3671c (M. tuberculosis) protease inhibition. P9WHR9. inhibition, % at 5.96 µM. 0.048% of 320,000 active. AID 2606; in the data active = inhibition above about 38%;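 note: extracellular domain of Rv3671c used as enzyme; 0% = enzyme with DMSO and 100% = no enzyme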
Mtb FBA inh = Mtb fructose-bisphosphate aldolase inhibition; P9WQA3; purified M. tuberculosis FBA, fluorescence read-out; inhibition, % at 1 µM; 2.3% of 360,000 active;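 note: 0% = vehicle and 100% = reference inhibitor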
RecA intein inh = blocks M. tuberculosis RecA intein splicing; P9WHJ3; cell-free RecA intein splicing, fluorescence; inhibition, % (test concentration not listed); 0.75% of 290,000 active; AID 2221; in the data active = inhibition above about 30%;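 note: 0% = vehicle wells and 100% = reference inhibitor control wells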
Target sequence (P9WHJ3 whole entry, looked up): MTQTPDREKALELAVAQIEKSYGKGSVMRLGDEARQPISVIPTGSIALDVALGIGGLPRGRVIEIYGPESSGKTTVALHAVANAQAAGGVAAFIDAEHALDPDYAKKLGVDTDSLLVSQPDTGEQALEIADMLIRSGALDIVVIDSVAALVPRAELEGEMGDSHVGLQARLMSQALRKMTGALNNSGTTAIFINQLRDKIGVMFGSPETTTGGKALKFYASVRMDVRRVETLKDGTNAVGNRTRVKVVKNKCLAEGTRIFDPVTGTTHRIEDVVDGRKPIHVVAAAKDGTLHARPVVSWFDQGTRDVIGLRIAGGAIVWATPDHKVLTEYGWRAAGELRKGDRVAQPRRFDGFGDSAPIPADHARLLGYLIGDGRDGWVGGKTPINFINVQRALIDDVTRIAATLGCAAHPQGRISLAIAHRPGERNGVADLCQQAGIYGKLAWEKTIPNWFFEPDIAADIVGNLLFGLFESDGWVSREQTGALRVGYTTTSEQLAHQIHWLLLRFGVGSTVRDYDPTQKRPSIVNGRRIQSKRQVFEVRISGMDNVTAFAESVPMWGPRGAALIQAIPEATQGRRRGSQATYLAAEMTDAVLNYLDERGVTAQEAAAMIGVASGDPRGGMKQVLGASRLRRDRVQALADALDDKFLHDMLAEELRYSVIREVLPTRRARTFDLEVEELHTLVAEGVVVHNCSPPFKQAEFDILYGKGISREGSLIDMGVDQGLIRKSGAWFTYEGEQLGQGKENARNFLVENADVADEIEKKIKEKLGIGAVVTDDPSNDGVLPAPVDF
GDH-TPI counter-1 = counter-screen for M. tuberculosis FBA inhibitors: GDH-TPI coupled enzymes | GDH-TPI coupled enzyme counterscreen, NADH absorbance | inhibition, % at 4.8 µM | 1.2% of 360,000 active | AID 588335; in the data active = inhibition above about 30%;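 note: 0% = DMSO wells and 100% = wells lacking the enzyme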
Mtb FBA inh conf = Mtb FBA inhibition, confirmed; shares compounds with Mtb FBA inh; purified M. tuberculosis FBA, fluorescence read-out; inhibition, % at 1 µM; 78% of 5,600 active; AID 651616;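 note: 0% = vehicle wells and 100% = reference inhibitor wells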
GDH-TPI counter-2 = inhibits GDH-TPI coupling enzymes, flagging Mtb FBA hits; shares compounds with Mtb FBA inh; GDH-TPI coupled enzyme counterscreen, fluorescence; inhibition, % at 1 µM; 81% of 5,600 active; in the data active = inhibition above about 10%
* hit, by the source's call; . = no result given; + = active, no number. Cut-off read from the data, not from the text of the source, unless noted: active = inhibition above about 27%; inactive = the rest.

SMILES	Mtb betalactam	Mtb UGM inh	Rv3671c inh	Mtb FBA inh	RecA intein inh	GDH-TPI counter-1	Mtb FBA inh conf	GDH-TPI counter-2
COC(=O)C1=CN(C(C)c2ccccc2)C=C(C(=O)OC)C1c1cc(OC)c(OC)c(OC)c1 (configuration not stated)	17	0	5	71*	-94	13	52*	48*
COC(=O)c1cc(-c2c(C)oc3cc(OC)ccc3c2=O)c(C)o1	3	2	-1	-3	5	-7	.	.
Cc1cc(=O)[nH]c2ccc(S(=O)(=O)N3CCOCC3)cc12	-5	1	-2	72*	-2	-4	124*	137*
CCOC(=O)N1CCN(C(=O)CCn2c(=S)[nH]c3ccsc3c2=O)CC1	-1	-1	-3	3	10	-5	.	.
COc1ccc(-c2cccc(NS(=O)(=O)c3ccc([N+](=O)[O-])cc3)c2)nn1	0	2	-1	-2	1	13	.	.
Cc1ccc(-c2nc3ncccc3o2)cc1NC(=O)CC(C)C	-3	-2	13	30*	-3	-2	5	-7
CC(C)NC(=O)N(C)C[C@H]1Oc2ccc(NC(=O)CCC(F)(F)F)cc2C(=O)N([C@H](C)CO)C[C@@H]1C	2	0	1	4	.	10	.	.
O=C(CCC1CCCN(C(=O)C2=CCCC2)C1)N1CCN(c2ccccn2)CC1 (configuration not stated)	4	-3	-2	41*	3	5	1	-3
COc1ccccc1/C=C/C(=O)Nc1cccc(C(C)=O)c1	-4	2	-11	4	0	20	.	.
Cc1cc(C)cc(Oc2coc3cc(OC(=O)c4cccnc4)ccc3c2=O)c1	7	2	-2	32*	4	5	47*	36*
OC[C@@H]1[C@@H](c2ccccc2)C(c2cccc(Cl)c2)=NN1c1ccccc1	.	.	.	50*	.	-6	122*	134*
CN(C)CCCNC(=O)C[C@H]1C[C@H](C(=O)N2CCCCC2)[C@@]2(C)c3[nH]c4cc(-c5ccco5)ccc4c3CCN2C1=O	.	.	.	34*	.	19	41*	34*
O=C(Nc1ccc(N2CCOCC2)cc1)C1CC(=O)N(c2ccc(Cl)cc2)C1 (configuration not stated)	2	-3	-2	0	-1	9	.	.
C/C(=N\Nc1ccccc1C(=O)O)c1ccncc1	-3	0	4	3	-2	16	.	.
CC(C)C(=O)NC(c1ccccc1Cl)c1c(O)ccc2ccccc12 (configuration not stated)	-16	-1	6	5	-5	2	.	.
CCCCc1nc2sc3c(=O)[nH]c(=S)[nH]c3c2c2c1CCC2	.	.	.	3	.	4	.	.
Cc1ccc2c(c1)nc(NCCCO)n2C	-1	-4	5	-1	1	8	.	.
Nc1nc(Sc2ccc([N+](=O)[O-])c3nonc23)c2[nH]cnc2n1	.	.	.	-4	.	16	.	.
COc1ccc(CNC(=O)c2c(N)n(CCCN3CCOCC3)c3nc4ccccc4nc23)cc1	100	1	4	55*	-149	13	132*	107*
CCCC(=O)Nc1ccc2c(c1)nc1n2CCN(C2CCCCC2)C1	13	-3	-8	63*	-5	5	194*	178*
CCOC(=O)C1(C)CCCN(C(=O)c2ccc3snnc3c2)C1 (configuration not stated)	.	.	.	-1	.	5	.	.
COc1cc2c(cc1NC(=S)Nc1cccc3ccccc13)oc1ccccc12	86	1	-4	105*	-1	23	+	187*
COC(=O)c1ccc(C(=O)OC)c(NC(=S)N2CCN(C(=O)C3CCCO3)CC2)c1 (configuration not stated)	-8	0	4	28*	.	-4	113*	89*
CC(C)(C)c1csc(NC(=O)c2ccccc2O)n1	3	0	-9	37*	1	23	43*	36*
CCn1nnc(NC(=O)c2cccc(-c3cc4ccccc4oc3=O)c2)n1	24	1	-1	48*	0	19	153*	119*
CCN1CCN(C(=O)c2ccc3nc(-c4ccccc4)c(-c4ccccc4)nc3c2)CC1	-1	-1	1	44*	2	25	129*	91*
c1ccc(Nc2ccccc2)cc1	-1	3	2	2	-1	-4	.	.
